Assay outcomes from PubChem.
ClpP mod – qHTS Assay for Activators of ClpP; AID 651965, 2013; Potency, µM (top dose mostly 57.5 µM); 340,000 tested, 1.9% active; ATP-dependent Clp protease proteolytic subunit (Bacillus subtilis (strain 168)), P80244; purified B. subtilis ClpP, FRET peptide cleavage, 20 min; active means well fitted falling curve with a large enough effect; inconclusive means small, poorly fitted or top-dose-only effect; inactive means no such curve, though single readings can be large or run the other way; further: the source files actives as falling curves though it sought activators and does not explain the sign; nearly all actives have a fitted effect of over 65% in size
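FRET quenching reversal measured ClpP activation: 10 microg/mL B. subtilis ClpP at pH 8 with the FRET-FV decapeptide, read at 430 nm after 320 nm excitation. The 20-min minus 0-min signal was scaled between DMSO/no-enzyme wells and ADEP (5.8 microM final).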
p53 reactivation – qHTS assay for re-activators of p53 using a Luc reporter; H1299 p53-A138V BP100-luciferase reporter, luminescence, 24 h; Potency, µM (doses to about 92.2 µM), usual class: activators; 320,000 tested, 0.063% active; AID 504706, 2011; further: nearly all actives have a fitted effect of over 45% in size
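H1299 (p53-null), stable ts p53-A138V + BP100-Luc; 1000 cells/well, Opti-MEM/10% FBS; cpd 4 pt, 1:5; 24 h, 37 deg C, 5% CO2; detection reagent 10 min RT; luminescence.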
A549 tox – Nrf2 qHTS screen for inhibitors: counterscreen for cytotoxicity. A549 ARE-Fluc cells, CellTiter-Fluor viability, 18-24 h. AID 504648, 2011. Potency, µM (doses to about 46 µM), usual class: inhibitors. 390,000 tested, 0.16% active
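A549 ARE_Fluc cells in 5% FBS OPTI-MEM were exposed to compounds in concentration-response for 18-24 h at 37 deg C. Viability was read by CellTiter-Fluor fluorescence (Ex 405/Em 525) after 30 min, before the luciferase read.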
miR-21 act – qHTS Assay for Modulators of miRNAs and/orActivators of miR-21. HeLa miR-21 FLuc reporter, luciferase, 48 h. Potency, µM (highest dose often 38.3 µM), actives largely listed as activators. 340,000 tested, under 10 active;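 further: miR-21 action dims this reporter so a rising signal means less miR-21 action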
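Luminescence from a firefly luciferase reporter carrying a miR-21 binding site downstream, stably expressed under a CMV promoter in HeLa cells that make miR-21 endogenously, reports miRNA modulation after 48 h compound exposure up to approximately 40uM final.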
Nrf2 block – Nrf2 qHTS screen for inhibitors; A549 ARE-Fluc reporter, luciferase luminescence, 18-24 h; Potency, µM (highest dose often 46 µM), hits mostly inhibitors; 360,000 tested, 2.1% active; AID 504444, 2011; further: nearly all actives have a fitted effect of over 60% in size
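Reporter: ARE-Fluc in A549. Exposure: 18-24 h, 37 °C, 5% CO2, 5% FBS OPTI-MEM. Readouts: fluorescent cytotoxicity (CellTiter-Fluor), then luminescent Nrf2 signal after BugLite.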
Nrf2 ARE act – qHTS of Nrf2 Activators. AREc32 ARE-luciferase reporter (MCF7-derived line), luminescence, 24 h. Potency, µM (top dose mostly 46.1 µM), hits mostly activators. 410,000 tested, 0.31% active. AID 624171, 2012; further: nearly all actives have a fitted effect of over 65% in size
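Luciferase luminescence (Steady-Glo, 30 min at room temperature) served as the read-out of ARE activation in AREc32 cells treated with compounds for 24 hr at 37 deg C.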
Of the large screens only hits and unclear results are named; the others gave an inactive call. Compounds with a hit are over-represented: about 3.7% of the library has one in this group of screens. Unless noted, the call rests on the fitted dose curve; in most records, active means well fitted curve in the direction sought with a large enough effect; inconclusive means small, poorly fitted or top-dose-only effect, or another doubt; inactive means no such curve, though single readings can be large; an effect the other way counts as inactive or inconclusive.

O=C(CNC(=S)NC(=O)c1ccc(Br)o1)c1ccccc1	Nrf2 block inconclusive
CCCCn1c(N)c(N(CCC(C)C)C(=O)c2[nH]c(C)c(C(=O)OCC)c2C)c(=O)[nH]c1=O	ClpP mod 18µM (no result: miR-21 act)
COc1cccc2c1cc1c(=O)n(CC(=O)NCc3ccc(C)o3)nc(C)n12	ClpP mod inconclusive (no result: p53 reactivation)
CC(NC(=O)Cn1c(-c2cccs2)cc2cc(F)ccc21)c1ccccc1 (stereo not given)	ClpP mod 28µM (no result: p53 reactivation)
CCCCc1c(C)nc2c(-c3ccc(Cl)cc3)c(C)[nH]n2c1=O	miR-21 act inconclusive, Nrf2 block 5.8µM (no result: p53 reactivation)
CC(C)CN(c1ccccc1)S(=O)(=O)c1nnc(NC(=O)C2CCCCC2)s1	Nrf2 block inconclusive (no result: p53 reactivation)
Nc1nonc1-n1nnc(C(=O)N/N=C/c2ccc3c(c2)OCO3)c1-c1ccccc1	Nrf2 block inconclusive (no result: ClpP mod)
CSc1nc(C)cc(C)c1C#N	none (no result: Nrf2 block)
CCOC(=O)c1c(-c2cccs2)csc1NC(=O)CN(CC)CC	ClpP mod inconclusive, A549 tox inconclusive, Nrf2 block 18.4µM
O=C(Cn1c(-c2cccs2)cc2ccccc21)NCc1ccccc1Br	ClpP mod 32µM, Nrf2 block inconclusive (no result: p53 reactivation)
CCN(CC)c1ccc(/C=N/NC(=O)c2cccc(S(=O)(=O)Nc3ccccc3OC)c2)cc1	none
CN(C)S(=O)(=O)c1ccc2c(c1)N(CC(=O)NCc1ccc(F)cc1)C(=O)CS2	Nrf2 block inconclusive (no result: p53 reactivation)
CC1CCc2c(cc(-c3ccccc3)n2-c2ccc(C(=O)NC(C)C)cc2)C1 (stereo not given)	A549 tox inconclusive, Nrf2 block inconclusive, Nrf2 ARE act 2.8µM (no result: p53 reactivation)
CCCCc1ccc(C(=O)Nc2ccc3nc(N(CC)CC)cc(C)c3c2)cc1	ClpP mod inconclusive, miR-21 act inconclusive (no result: p53 reactivation)
CCN(CC)c1cc(C)c(/C=C/c2ccnc3ccccc23)cc1C	none (no result: p53 reactivation, A549 tox, miR-21 act, Nrf2 block, Nrf2 ARE act)
Cc1sc2ncnc(N3CCC(C(=O)NNC(=O)c4ccc(Cl)cc4)CC3)c2c1C	ClpP mod 13µM, Nrf2 block inconclusive (no result: miR-21 act)
CCN(CC)c1ccc(/C=N/NC(=O)c2cccc(S(=O)(=O)Nc3ccccc3OC)c2)c(O)c1	Nrf2 block 23µM
Cc1csc(NC(=O)c2ccccc2O)n1	ClpP mod 28µM
CCOc1ccc(NC(=O)CN2CCCC2c2cccs2)cc1S(=O)(=O)N1CCCCC1 (stereo not given)	Nrf2 block inconclusive (no result: miR-21 act)
CCC(CC)C(=O)N1CCc2cc(OC)c(OC)cc2C1COc1ccccc1OC (stereo not given)	none (no result: p53 reactivation, Nrf2 block)
Nc1nonc1-n1nnc(C(=O)N/N=C/c2ccc(Br)cc2)c1-c1ccc2c(c1)OCO2	ClpP mod 25.1µM
Cc1cc(C)c(C#N)c(=N)o1	ClpP mod 2.82µM
CCCCCCCOC(=O)C1=C(C)Nc2ncnn2C1c1cccs1 (stereo not given)	Nrf2 block 26µM
CCN1CCN(CCC(=O)Nc2cc(OC)cc(OC)c2)CC1	ClpP mod 28µM (no result: p53 reactivation)
Cc1sc2ncnc(N3CCC(C(=O)N(C)CC(=O)Nc4ccccc4Cl)CC3)c2c1C	A549 tox inconclusive, Nrf2 block 23µM (no result: p53 reactivation)
COC(=O)c1cc(CSc2nc3ccc(C)cc3[nH]2)oc1C	ClpP mod inconclusive, Nrf2 block 21µM
CCOc1ccc(NS(=O)(=O)c2ccc(NC(=S)NC(=O)CC(C)C)cc2)cc1	A549 tox inconclusive (no result: Nrf2 block)
CC(C)(C)c1ccc(Cn2cnc(-c3ccc([N+](=O)[O-])cc3)c2)cc1	ClpP mod 10µM, p53 reactivation 28µM, A549 tox inconclusive, Nrf2 block inconclusive
CCC(C(=O)NC1CCCCC1)N(Cc1cccs1)C(=O)CCC(=O)Nc1cc(C)on1 (stereo not given)	Nrf2 block 8.2µM (no result: ClpP mod)
COc1ccc2[nH]c(C(=O)O)c(CCC(=O)O)c2c1	ClpP mod 20µM
CCN(CC)C(=O)CSc1nnc(COc2ccc(OC)cc2)n1N	ClpP mod inconclusive
O=C(CCNC(=O)c1ccc(Br)cc1)NNC(=O)c1ccccc1	none (no result: miR-21 act)
CCn1c(=O)c(C(=O)NNS(=O)(=O)c2ccc(C)cc2)c(O)c2ccccc21	Nrf2 block 15µM
CCOc1ccc(/C=C/c2nc(C#N)c(NC(C)CC)o2)cc1 (stereo not given)	none (no result: p53 reactivation)
Cc1c(P(=S)(c2ccccc2)c2ccccc2)c2ccccc2n1CCCc1ccccc1	none (no result: ClpP mod, p53 reactivation, miR-21 act, Nrf2 ARE act)
Cc1ccc(CNC(=O)CCCN2C(=O)c3cccnc3Oc3ccc(Cl)cc32)cc1	Nrf2 block inconclusive (no result: p53 reactivation)
CCCN(CCC)Cc1c(C(=O)N/N=C/c2ccc(Br)cc2)nnn1-c1nonc1N	A549 tox inconclusive, Nrf2 block 16.4µM (no result: ClpP mod)
COc1cc(NC(=O)C2CCCN(S(=O)(=O)c3ccc4c(c3)oc(=O)n4C)C2)c(C(=O)O)cc1OC (stereo not given)	none (no result: p53 reactivation)
Cc1ccc(N(CC(=O)Nc2cccc(Cl)c2C)S(=O)(=O)c2c(C)noc2C)cc1	none (no result: p53 reactivation)
CCCOc1ccc(C(=O)N(Cc2ccccc2Cl)C2CCS(=O)(=O)C2)cc1 (stereo not given)	none (no result: p53 reactivation)
COc1cccc(-n2ccnc2SCC(=O)Nc2nc3ccc(C)cc3s2)c1	none (no result: p53 reactivation, Nrf2 block)
C=CCn1c(-c2ccc(S(=O)(=O)N3CCOCC3)cc2)csc1=Nc1ccccc1	Nrf2 block inconclusive
CCCCNC(=O)CC1N=C2c3ccccc3N=C(SCC(=O)Nc3ccccc3OC)N2C1=O (stereo not given)	Nrf2 block 18µM
CCC(=O)N1CCc2cc(Br)cc(S(=O)(=O)NCCc3ccccc3)c21	none (no result: p53 reactivation)
CC(CNC(=O)COC(=O)c1cccs1)c1ccccc1 (stereo not given)	none (no result: miR-21 act)
COc1cc2c(C(=O)N3CCN(c4ccc(C)cc4)C(C)C3)cn(CC(C)C)c(=O)c2cc1OC (stereo not given)	none (no result: p53 reactivation)
COc1ccc(NC(C)c2cc(Cl)ccc2O)cc1 (stereo not given)	ClpP mod 3.2µM
CCc1nc2sc(C#N)c(N)c2c2c1CCCC2	ClpP mod 28µM (no result: p53 reactivation, miR-21 act)
COc1ccc(-c2cc(-c3ccccc3)nc3c2COc2ccccc2-3)cc1	none (no result: p53 reactivation)
Cc1ccc(/C=C/c2ccc(=O)n(Cc3ccccc3Cl)n2)cc1	ClpP mod 28.2µM (no result: Nrf2 block)
